NRP1-CendR mod: alters CendR peptide binding to human NRP-1. 0.85% of 360,000 active. O14786. inhibition, % at 25 µM. FAM-RPARPAR peptide binding to NRP-1, fluorescence polarization;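 active = inhibition or corrected inhibition above about 18%, plus a signal ratio from 0.5 to 1.5, limit read from the data, passing the limit was not always enough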
ATG4B inh: blocks human ATG4B protease cleavage of LC3 substrate; Q9Y4P1; ATG4B cleavage of LC3-PLA2, NBD-HPC fluorescence, 1 h; inhibition, % at 8.33 µM; 0.51% of 340,000 active; AID 504462
Target sequence (Q9Y4P1 whole entry, looked up): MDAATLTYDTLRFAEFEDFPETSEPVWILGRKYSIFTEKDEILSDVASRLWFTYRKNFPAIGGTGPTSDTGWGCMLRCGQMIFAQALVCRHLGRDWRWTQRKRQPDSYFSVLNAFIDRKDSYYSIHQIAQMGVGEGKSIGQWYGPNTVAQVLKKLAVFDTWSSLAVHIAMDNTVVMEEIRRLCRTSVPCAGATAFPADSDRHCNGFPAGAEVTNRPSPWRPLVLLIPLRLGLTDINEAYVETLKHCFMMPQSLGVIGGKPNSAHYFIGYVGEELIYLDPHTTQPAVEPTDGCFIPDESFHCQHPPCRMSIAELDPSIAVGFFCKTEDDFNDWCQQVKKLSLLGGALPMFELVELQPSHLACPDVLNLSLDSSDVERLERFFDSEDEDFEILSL
VLA-4 inh: inhibition in a human VLA-4 binding assay; P13612; VLA-4 expressing cells, ligand binding flow cytometry; inhibition, % (about 7 µM as worked out from the volumes in the protocol); 0.2% of 330,000 active; in the data active = inhibition above about 50%
PKA-R2B activ: activates the human PKA-R2B holoenzyme complex; PKA-R2B holoenzyme dissociation, Cy5-IP20 fluorescence polarization; R2B truncated from residue 108, S112A mutant; 0% DMSO only, 100% 113 µM cGMP; activation, % at 11.4 µM; 0.079% of 340,000 active; AID 504700;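 active = activation above a cutoff set at the mean over all compounds plus 3 SD, cut at about 18% in these data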;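 also: higher means more holoenzyme dissociation and a rise in polarization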
PKA-R1A activ: activators of PKA-R1A complex; PKA-R1A dissociation, Cy5-IP20 fluorescence polarization; scaled: DMSO 0%, 113 µM cGMP 100%; activation, % at 11.4 µM; P00514+P68181; 0.083% of 340,000 active; AID 504707;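 active = percent activation above the mean of all tested compounds plus 3 SD, cut at about 19% in these data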;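 also: higher means more PKAc released from R1A so a rise in polarization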
VLA-4 mod pick: confirmation of allosteric modulators of human VLA-4 integrin | shares compounds with VLA-4 inh | U937 cells, HUTS-21 LIBS mAb binding, flow cytometry; LDV ligand present at threefold Kd | inhibition, % at 6.7 µM | 2% of 1,300 active | AID 2813;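 also: 0% = ligand without compound and 100% = no ligand background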
The depositor's hits bear a star; · = no result shown. A selection: hits, their analogues and other compounds. The true share with any hit is near 1.6%. Rule as the data show it, unless noted: active = inhibition above about 40%; inactive = the rest.

SMILES	NRP1-CendR mod	ATG4B inh	VLA-4 inh	PKA-R2B activ	PKA-R1A activ	VLA-4 mod pick
COc1ccc(NC(=O)Cn2c(=O)oc3cc(Cl)ccc32)c(OC)c1	-6	-6	5	4	0	0
NC(=O)CC(NC(=O)c1cccc(Br)c1)c1ccc(N2CCC(N3CCCCC3)CC2)c([N+](=O)[O-])c1 (stereo not drawn)	6	-15	56*	-6	-11	5
COc1ccccc1NC(=O)CN(c1ccc(C)cc1)S(=O)(=O)c1c(C)n[nH]c1C	12	-13	-7	-9	-2	-1
OC(CNCc1ccco1)Cn1c2ccc(Br)cc2c2cc(Br)ccc21 (stereo not drawn)	2	-6	67*	-4	-2	38
c1cc(CCCc2ccncc2)ccn1	0	0	10	4	1	·
O=C(NCc1ccccc1Cl)C1CCN(S(=O)(=O)c2ccc(F)cc2)CC1	1	16	3	4	3	·
COc1ccc(OC)c(S(=O)(=O)N(C)CC(=O)Nc2ccc3c(c2)OCCO3)c1	6	-7	3	-7	-3	·
C[C@H]([C@H](O)c1ccccc1)N(C)C(=O)CN	-5	1	51*	6	-1	-1
COc1ccc(/C=N\NC(=O)c2ccccc2F)cc1COc1ccc(F)cc1F	6	6	13	2	7	·
COc1ccc(N)cc1S(=O)(=O)Nc1ccccc1Cl	-19	-3	-4	-13	-6	-2
COc1ccc(C(O)c2nc(-c3ccncc3)cs2)cc1 (stereo not drawn)	-3	·	·	·	·	·
CSc1ccc(CN2CCC(C)(Oc3ccc(-n4ccnc4)cc3)C2)cc1 (stereo not drawn)	5	·	·	·	·	·
CCc1cccc(NS(=O)(=O)c2cccc3cccnc23)c1	-4	-3	-4	-5	-4	·
O=C(O)c1cccc(N2C(=O)c3cccc4cccc(c34)C2=O)c1	-5	-5	-4	-7	-2	·
CCOc1ccc(S(=O)(=O)n2nc(C)c(S(=O)(=O)N3CCOCC3)c2C)cc1	18	-2	100*	6	-2	-2
COC(=O)[C@]12CCCCC=C1N(Cc1ccco1)C(=O)[C@H](CC(=O)NCCc1ccccc1OC)C2	-3	·	·	·	·	·
CCOC(=O)CCSc1nc2c(c(C(F)(F)F)c1C#N)CCC2	15	3	10	-3	-3	·
COc1cccc(-c2sc3ccccc3c2-c2ccc(OCCN(C)C)cc2)c1	9	-1	72*	-7	-2	44*
Cc1ccc(C(=O)/C=C\C(=O)c2ccc(C)cc2)cc1	-2	-6	68*	-4	11	30
O=C(Cc1ccccc1)Nc1cccc(N2C(=O)C=CC2=O)c1	-6	-3	60*	2	-1	36
CC(C)OC(=O)/C=C1\C[C@@H](c2ccccc2C(F)(F)F)O[C@@H](c2ccccc2C(F)(F)F)O1	10	·	·	·	·	·
CCn1c(SCC(=O)Nc2nc(C)cs2)nnc1C(NC(=O)c1ccccc1Cl)C(C)C (stereo not drawn)	9	-4	0	-9	-11	-7
Cc1ccc(C(=O)NC(=S)Nc2ccc(NC(=O)c3cccc(Cl)c3)cc2)cc1	-2	3	47	0	-7	8
COc1cc(C(=O)OCC(=O)Nc2c(F)cccc2F)cc(OC)c1C	-12	3	2	1	-7	·
CCN(CC)c1ccc(C2CC(=O)Nc3cc(OC)c(OC)cc32)cc1 (stereo not drawn)	-1	-4	3	-11	1	3
SMILES	NRP1-CendR mod	ATG4B inh	VLA-4 inh	PKA-R2B activ	PKA-R1A activ	VLA-4 mod pick
O=C(Cn1cccc1)Nc1ccc(OC(F)(F)F)cc1	15	0	5	-5	-3	·
Cc1nn(C)c(C)c1S(=O)(=O)N(CC(=O)Nc1ccc2c(c1)OCO2)c1ccc(C(C)C)cc1	-6	-2	-12	-2	2	-2
CCC12CC1(C(=O)OC)C(=O)N1CCc3c([nH]c4ccccc34)C12 (stereo not drawn)	-1	·	·	·	·	·
C=CCn1c(C)cc(C2=NNC(=NC(C)(C)C)SC2)c1C	6	15	46	-3	0	-9
COC(=O)/C=C1\SC(=NC(=O)c2ccc(C)cc2)NC1=O	10	16	51*	-4	0	2
CC(C)N(C(=O)Cn1cc(SCC(N)=O)c2ccccc21)C(C)C	10	-13	7	-12	0	·
O=C(Cn1c(=O)oc2ccccc21)Nc1ccc(Cl)cc1Cl	-30	8	-9	1	-10	-9
CCS(=O)(=O)N1Cc2cc(C(=O)N(C)C)nc(-c3cccc(-c4ccc(F)cc4)c3)c2[C@H]1CCO	-12	·	·	·	·	·
COC(=O)c1c(C)[nH]c(C(=O)COC(=O)c2c(C)noc2C)c1C	13	0	-5	-12	-14	-4
C[C@@H]1CN([C@H](C)CO)C(=O)c2cc(NC(=O)Nc3cccc4ccccc34)ccc2O[C@H]1CN(C)Cc1ccc(C(F)(F)F)cc1	-26	-9	3	6	3	·
O=C(Cn1c(=O)oc2ccccc21)NCCc1ccccc1	9	4	-1	2	-1	8
COc1cc(C(=O)OCC(=O)Nc2c(F)c(F)c(F)c(F)c2F)cc(OC)c1OC	21*	-2	-10	-3	-4	0
Cc1ccc(S(=O)(=O)N2[C@@H](c3ccc(F)cc3)C(C(=O)O)=C[C@H]2CC2CCCC2)cc1	2	7	-24	-11	-1	0
O=C(CN(CC1CCCO1)C(=O)c1nsc(Cl)c1Cl)NC1CCCC1 (stereo not drawn)	4	-3	57*	-2	3	4
Cc1nc2nc(SCC(=O)c3cccc([N+](=O)[O-])c3)[nH]c2cc1Br	-6	-2	44	-13	-4	-9
Cc1cc(C)cc(N(C(=O)CNS(=O)(=O)c2ccccc2)C(C(=O)NCc2ccccc2)c2ccc(C)o2)c1 (stereo not drawn)	10	9	9	5	-1	·
Cc1ccc(C)c(S(=O)(=O)NCc2ccc(C(=O)N3CCN(C)CC3)cc2)c1	4	-4	29	-8	1	·
FC(F)(F)c1nnc(-c2ccccc2)nc1Sc1ccc(Cl)cc1	-7	-2	72*	-3	-9	50*
Cc1cc(=O)oc2c(CN3CCCCC3)c(O)ccc12	3	1	·	-3	2	·
CCC(=O)N(Cc1ccc(S(N)(=O)=O)cc1)C1CC(=O)N(c2ccc(OC)cc2)C1=O (stereo not drawn)	0	-7	0	-2	4	4
CC(C)(C)OC(=O)n1cc(C(=O)c2ccccc2O)cn1	-5	4	50*	-1	0	7
